Among the test systems are T-47D breast; BT-549 breast; MDA-MB-435 melanoma; SW-620 colon; MCF7 breast; HCT-116 colon; HCC-2998 colon; KM12 colon.
Common to all, as to assay: NCI-60 one-dose screen, 48 h (100 = growth as untreated, 0 = no growth, -100 = all killed)
Details in all cases: 10 µM unless noted

The source of these data is PubChem BioAssay (NCI).

This is part of a sample that, as a whole, favours compounds with a hit. Of some 83,000 tested, about 20% had one in any assay.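 The endpoint reported here, percent growth, reads 100 for growth as untreated, 0 for no net growth and -100 for all cells dead.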 Unmarked numbers belong to inactive results. The source made the active and inactive calls. How the source made its calls: active means growth percent below 10; inactive means the rest.

As for `CC(=O)OC1Oc2cc(C)c(C)cc2-c2oc(=O)c(-c3cc4ccc(N(C)C)cc4oc3=O)cc21` (configuration not stated), the growth in the experiment on T-47D breast is 26.3%; in the experiment with BT-549 breast, 59.3%; in the experiment with MDA-MB-435 melanoma, 72.6%; in the experiment on SW-620 colon, 104%; with MCF7 breast it was 78.6%; in the experiment on HCT-116 colon, 48.3%. Also, the values for the growth in the experiment on HCC-2998 colon and in the experiment with KM12 colon were 106% and 94.5%, respectively.
In the case of `Cc1cc(Cl)ccc1Nc1nc(C(F)(F)F)ccc1C(=O)N/N=C/c1ccc(F)cc1`, the growth in the experiment on T-47D breast was 28.4%; in the experiment on BT-549 breast, 3.74% (active); in the experiment on MDA-MB-435 melanoma, 31.9%; in the experiment with SW-620 colon, 12.7%; with MCF7 breast it was -15.2% (active); in the experiment with HCT-116 colon, 8.67% (active). Further, the figures for the growth with HCC-2998 colon and in the experiment with KM12 colon were 12.4% and 7.78% (active), respectively.
In the case of `O=C1CCc2c(sc3[nH]c(=S)n(Cc4ccccc4)c(=O)c23)C1`, the growth in the experiment with T-47D breast was 6.69% (active); in the experiment with BT-549 breast it was 10.6%; in the experiment with MDA-MB-435 melanoma, 15%; in the experiment with SW-620 colon it was 15.4%; in the experiment with MCF7 breast it was 15.8%; with HCT-116 colon it was 6.51% (active). Besides, the growth in the experiment on HCC-2998 colon was 23.9%; in the experiment with KM12 colon it was 5.93% (active).
Turning to `CCCNc1nc(SC)nc(-c2cccc(N)c2)c1C#N`, the growth with T-47D breast is 86.2%; in the experiment with BT-549 breast, 97.7%; in the experiment with MDA-MB-435 melanoma it was 103%; in the experiment with SW-620 colon, 98.7%; with MCF7 breast it was 89.1%; in the experiment with HCT-116 colon, 96.3%. For the same compound, the growth in the experiment on HCC-2998 colon is 108%; in the experiment with KM12 colon it was 101%.
In the case of `CCCCN(CCCC)CCC(C)(O)c1cc2ccccc2c2ccccc12` (configuration not stated), the growth in the experiment on T-47D breast is 109%; in the experiment with BT-549 breast, 121%; in the experiment with MDA-MB-435 melanoma, 83.9%; in the experiment on SW-620 colon, 69.5%; with MCF7 breast, 96.5%; with HCT-116 colon, 65.6%. For the same compound, the values for the growth in the experiment with HCC-2998 colon and in the experiment on KM12 colon were 80.3% and 83.8%, respectively.
As for `Cc1ccc(-c2nc(/C=N/Nc3cc(C)nc4ccc(Cl)cc34)c(C)o2)cc1`, the growth with T-47D breast was -74.4% (active); with BT-549 breast, 97%; in the experiment with MDA-MB-435 melanoma, -95.6% (active); with SW-620 colon, -70.2% (active); with MCF7 breast, -84.4% (active); in the experiment with HCT-116 colon, -54.3% (active). Further, the values for the growth in the experiment with HCC-2998 colon and with KM12 colon were -53.3% (active) and -58.3% (active), respectively.
Consider `O=C1c2cc3c(cc2-c2c1c1cc(Cl)c(Cl)cc1c(=O)n2C[C@H](O)CO)OCO3`, for which the growth in the experiment with T-47D breast is -20.2% (active); with BT-549 breast, -10.3% (active); in the experiment on MDA-MB-435 melanoma, -24.8% (active); in the experiment with SW-620 colon, 12.7%; in the experiment with MCF7 breast, -0.37% (active); with HCT-116 colon, -25.4% (active). Further, the figures for the growth in the experiment with HCC-2998 colon and in the experiment with KM12 colon were -5.57% (active) and -21% (active), respectively.
As for `CC(=O)C1=C(O)C=C2Oc3c(C(=O)/C=C/c4ccccc4)c(O)c(C)c(O)c3[C@]2(C)C1=O`, the growth with T-47D breast is 47.1%; with BT-549 breast, 49.6%; in the experiment with MDA-MB-435 melanoma, 46.3%; in the experiment on SW-620 colon, 49.9%; with MCF7 breast, 44.1%; with HCT-116 colon it was 30.9%. For the same compound, the growth was 32.6% in the experiment with HCC-2998 colon and 33.6% in the experiment on KM12 colon.
For the compound `COc1ccc(N(Cc2cc(OC)c(OC)c(OC)c2)C2OC(=O)c3ccccc32)cc1` (configuration not stated), the growth is 45.8% in the experiment on T-47D breast; 66.1% in the experiment with BT-549 breast; -55% (active) in the experiment on MDA-MB-435 melanoma; 20.3% in the experiment with SW-620 colon; 16.4% with MCF7 breast; 23% in the experiment with HCT-116 colon. The growth is 43.9% in the experiment with HCC-2998 colon and 27.7% in the experiment with KM12 colon.
Take `N=c1c2ccccc2nc2n1CCCCC2`: the growth was 111% in the experiment on T-47D breast; 117% in the experiment on BT-549 breast; 103% in the experiment on MDA-MB-435 melanoma; 110% with SW-620 colon; 99.4% with MCF7 breast; 109% with HCT-116 colon. Further, the growth with HCC-2998 colon was 106%; in the experiment with KM12 colon it was 112%.
Take `CC[C@H](Nc1ncnc(N)c1C(N)=O)c1nc2cccc(NCc3ccc(C(=O)NO)cc3)c2c(=O)n1-c1ccccc1`: the growth was 42.1% in the experiment with T-47D breast; 88.6% in the experiment with BT-549 breast; 81.8% in the experiment on MDA-MB-435 melanoma; 66.8% in the experiment on SW-620 colon; 82.8% in the experiment with MCF7 breast; 67% with HCT-116 colon. Besides, the growth with HCC-2998 colon is 86.1%; with KM12 colon it was 89.6%.
Take `O=C(CCN1CCOCC1)Nc1ccc(Cn2nnc3c2C(=O)c2nnn(Cc4ccc(NC(=O)CCN5CCOCC5)cc4)c2C3=O)cc1`: the growth with T-47D breast was -3.09% (active); with BT-549 breast it was 29.6%; with MDA-MB-435 melanoma, -76.2% (active); with SW-620 colon it was 30.7%; in the experiment on MCF7 breast it was -56.3% (active); with HCT-116 colon, -15.6% (active). The growth in the experiment with HCC-2998 colon was -7.48% (active); in the experiment on KM12 colon it was 43%.
Take `O=C(Nc1ccc(Nc2cc(Nc3ccccc3)ncn2)cc1)Nc1cc(C(F)(F)F)ccc1F`: the growth in the experiment on T-47D breast was 24.1%; with BT-549 breast it was 85.3%; with MDA-MB-435 melanoma, 75.8%; in the experiment on SW-620 colon, 120%; in the experiment with MCF7 breast, 51.6%; in the experiment on HCT-116 colon it was 63.7%. In addition, the growth in the experiment with HCC-2998 colon is 93.7%; with KM12 colon, 23.3%.
Regarding `Cl/C(=N\Nc1ccccc1)c1ccccc1`, the growth was 89.9% in the experiment on T-47D breast; 98.8% with BT-549 breast; 80.6% in the experiment on MDA-MB-435 melanoma; 105% in the experiment on SW-620 colon; 87.4% in the experiment with MCF7 breast; 102% with HCT-116 colon. Besides, the growth with HCC-2998 colon is 102%.
As to `Nc1c(C(=O)Nc2cccc3c2OCCO3)sc2nc3c(cc12)C(=O)CCC3`, the growth is 36.5% in the experiment with T-47D breast; 62.7% in the experiment with BT-549 breast; -60.4% (active) in the experiment with MDA-MB-435 melanoma; 25.2% in the experiment on SW-620 colon; 18.6% in the experiment on MCF7 breast; 33.8% with HCT-116 colon. In addition, the values for the growth with HCC-2998 colon and with KM12 colon were 46.6% and 23.4%, respectively.
With `C=C1CC2(OC1=O)C(=O)Nc1ccccc12` (configuration not stated), the growth in the experiment on T-47D breast is 37.3%; in the experiment with BT-549 breast it was 75.3%; in the experiment on MDA-MB-435 melanoma it was 49.7%; in the experiment with SW-620 colon it was 4% (active); with MCF7 breast it was 16.4%; in the experiment on HCT-116 colon, 31.4%. The growth with HCC-2998 colon was 90.1%; with KM12 colon, 97.3%.
